# Source: the supplement of paper PMC8728848
# This excerpt belongs to a sample that is enriched for the strongest signals.
# B1: SJCP3842 (Schistosoma japonicum) (protein)
# chain: MFKMRIINLVNISTVLLLINLLQTKSRLVGKENGFMLTVSIYGAQLSDKMTSVPVSWTIDYEDPEKSAFKKLVTDSCDTFSEYVKSQIPKGSVDGQCTSHIFQRPGSGSGVSISLTLSFIYVDVTQPDTVALKTELEKHFANFVTIHSHKITQAQFRINQKAIVIPTGDKDAIDGSKWKIIAIIALVALAIVVIGGFIYICVK
# Legend:
# Test in all cases: glycan array binding signal (z-score within array); higher = stronger binding
# Settings in all cases: glycan notation: IUPAC condensed, linker removed
# [1] = biological target: Fuc(a1-2)Gal(b1-3)GalNAc(b1-4)[Neu5Ac(a2-3)]Gal(b1-4)Glc
# Summary of the method: (§1)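 The Consortium for Functional Glycomics database supplied 3228 glycan arrays, of which those lacking an available protein sequence were dropped. The binding signal, a within-array Z-score, was averaged across arrays of the same protein sequence and across linkers. Negative scores can be read as non-binding.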
# [2] = biological target: Fuc(a1-2)[Gal(a1-3)]Gal(b1-4)GlcNAc(b1-2)Man
# Summary of the method: as §1
# [3] = biological target: Fuc(a1-2)[Gal(a1-3)]Gal(b1-4)GlcNAc(b1-2)Man(a1-3)[Fuc(a1-2)[Gal(a1-3)]Gal(b1-4)GlcNAc(b1-2)Man(a1-6)]Man(b1-4)GlcNAc(b1-4)GlcNAc
# Summary of the method: as §1
# [4] = biological target: Fuc(a1-2)[Gal(a1-3)]Gal(b1-4)GlcNAc(b1-3)GalNAc
# Summary of the method: as §1
# [5] = biological target: Fuc(a1-2)[Gal(a1-3)]Gal(b1-4)[Fuc(a1-3)]GlcNAc
# Summary of the method: as §1
# Fuc(a1-4)GlcNAc = biological target: Fuc(a1-4)GlcNAc
# Summary of the method: as §1
# [6] = biological target: Gal(a1-3)Gal(b1-3)GlcNAc(b1-2)Man(a1-3)[Gal(a1-3)Gal(b1-3)GlcNAc(b1-2)Man(a1-6)]Man(b1-4)GlcNAc(b1-4)GlcNAc
# Summary of the method: as §1
# [7] = biological target: Gal(a1-3)Gal(b1-3)GlcNAc(b1-3)GalNAc
# Summary of the method: as §1
# [8] = biological target: Gal(a1-3)Gal(b1-3)[Fuc(a1-4)]GlcNAc(b1-2)Man(a1-3)[Gal(a1-3)Gal(b1-3)[Fuc(a1-4)]GlcNAc(b1-2)Man(a1-6)]Man(b1-4)GlcNAc(b1-4)GlcNAc
# Summary of the method: as §1
# [9] = biological target: Gal(a1-3)Gal(b1-4)GlcNAc(b1-2)Man
# Summary of the method: as §1
# [10] = biological target: Gal(a1-3)Gal(b1-4)GlcNAc(b1-2)Man(a1-3)[Gal(a1-3)Gal(b1-4)GlcNAc(b1-2)Man(a1-6)]Man(b1-4)GlcNAc(b1-4)GlcNAc
# Summary of the method: as §1
# [11] = biological target: Gal(a1-3)Gal(b1-4)GlcNAc(b1-6)GalNAc
# Summary of the method: as §1
# [12] = biological target: Gal(a1-3)Gal(b1-4)[Fuc(a1-3)]GlcNAc
# Summary of the method: as §1
# Gal(a1-4)Gal(b1-4)Glc = biological target: Gal(a1-4)Gal(b1-4)Glc
# Summary of the method: as §1
# [13] = biological target: Gal(a1-4)Gal(b1-4)GlcNAc(b1-2)Man(a1-3)[Gal(a1-4)Gal(b1-4)GlcNAc(b1-2)Man(a1-6)]Man(b1-4)GlcNAc(b1-4)GlcNAc
# Summary of the method: as §1
# Gal(a1-6)Glc = biological target: Gal(a1-6)Glc
# Summary of the method: as §1
# [14] = biological target: Gal(b1-3)GlcNAc(b1-3)Gal(b1-4)GlcNAc(b1-2)[Gal(b1-3)GlcNAc(b1-3)Gal(b1-4)GlcNAc(b1-6)]Man(a1-6)[Gal(b1-3)GlcNAc(b1-3)Gal(b1-4)GlcNAc(b1-2)Man(a1-3)]Man(b1-4)GlcNAc(b1-4)[Fuc(a1-6)]GlcNAc
# Summary of the method: as §1
# [15] = biological target: Gal(b1-3)GlcNAc(b1-3)Gal(b1-4)GlcNAc(b1-3)Gal(b1-4)GlcNAc(b1-2)[Gal(b1-3)GlcNAc(b1-3)Gal(b1-4)GlcNAc(b1-3)Gal(b1-4)GlcNAc(b1-6)]Man(a1-6)[Gal(b1-3)GlcNAc(b1-3)Gal(b1-4)GlcNAc(b1-3)Gal(b1-4)GlcNAc(b1-2)Man(a1-3)]Man(b1-4)GlcNAc(b1-4)[Fuc(a1-6)]GlcNAc
# Summary of the method: as §1
# Gal(b1-4)Gal = biological target: Gal(b1-4)Gal
# Summary of the method: as §1
# Gal(b1-4)Glc = biological target: Gal(b1-4)Glc
# Summary of the method: as §1
# [16] = biological target: Gal(b1-4)GlcNAc(b1-2)Man(a1-3)Man(b1-4)GlcNAc(b1-4)GlcNAc
# Summary of the method: as §1
# [17] = biological target: Gal(b1-4)GlcNAc(b1-3)Gal(b1-4)GlcNAc
# Summary of the method: as §1
# [18] = biological target: Gal3S(b1-4)[Fuc(a1-3)]Glc6S
# Summary of the method: as §1
# Gal3S4S(b1-4)GlcNAc = biological target: Gal3S4S(b1-4)GlcNAc
# Summary of the method: as §1
# Gal3S6S(b1-4)GlcNAc = biological target: Gal3S6S(b1-4)GlcNAc
# Summary of the method: as §1
# Gal6S(b1-3)GlcNAc = biological target: Gal6S(b1-3)GlcNAc
# Summary of the method: as §1
# [19] = biological target: GalNAc(b1-4)GlcNAc(b1-2)Man(a1-3)[GalNAc(b1-4)GlcNAc(b1-2)Man(a1-6)]Man(b1-4)GlcNAc(b1-4)GlcNAc
# Summary of the method: as §1
# GalNAc3S(b1-4)GlcNAc = biological target: GalNAc3S(b1-4)GlcNAc
# Summary of the method: as §1
# Glc(b1-4)Glc = biological target: Glc(b1-4)Glc
# Summary of the method: as §1
# [20] = biological target: GlcNAc(a1-4)Gal(b1-4)GlcNAc(b1-3)Gal(b1-4)GlcNAc
# Summary of the method: as §1
binder,measurement,setting,value
B1,glycan array binding signal (z-score),[1],0.207
same,glycan array binding signal (z-score),[2],-1.05
same,glycan array binding signal (z-score),[3],0.46
same,glycan array binding signal (z-score),[4],0.343
same,glycan array binding signal (z-score),[5],0.536
same,glycan array binding signal (z-score),Fuc(a1-4)GlcNAc,4.44
same,glycan array binding signal (z-score),[6],3.31
same,glycan array binding signal (z-score),[7],0.153
same,glycan array binding signal (z-score),[8],2.45
same,glycan array binding signal (z-score),[9],-1.09
same,glycan array binding signal (z-score),[10],-0.76
same,glycan array binding signal (z-score),[11],-0.327
same,glycan array binding signal (z-score),[12],0.63
same,glycan array binding signal (z-score),Gal(a1-4)Gal(b1-4)Glc,-1.04
same,glycan array binding signal (z-score),[13],2.55
same,glycan array binding signal (z-score),Gal(a1-6)Glc,-1.59
same,glycan array binding signal (z-score),[14],1.25
same,glycan array binding signal (z-score),[15],1.37
same,glycan array binding signal (z-score),Gal(b1-4)Gal,-0.475
same,glycan array binding signal (z-score),Gal(b1-4)Glc,-1.59
same,glycan array binding signal (z-score),[16],-0.919
same,glycan array binding signal (z-score),[17],-0.05
same,glycan array binding signal (z-score),[18],2.61
same,glycan array binding signal (z-score),Gal3S4S(b1-4)GlcNAc,-0.987
same,glycan array binding signal (z-score),Gal3S6S(b1-4)GlcNAc,2.36
same,glycan array binding signal (z-score),Gal6S(b1-3)GlcNAc,-0.626
same,glycan array binding signal (z-score),[19],0.2
same,glycan array binding signal (z-score),GalNAc3S(b1-4)GlcNAc,0.48
same,glycan array binding signal (z-score),Glc(b1-4)Glc,-0.571
same,glycan array binding signal (z-score),[20],-0.28
